# Assay outcomes deposited in PubChem by National Center for Advancing Translational Sciences (NCATS).
# RXFP1 antag: qHTS Assay for Antagonists of the Relaxin Receptor RXFP1. Relaxin receptor 1 (Homo sapiens), Q9HBX9. HEK293-RXFP1, relaxin-stimulated cAMP HTRF, 30 min; stronger effect = lower value. activity change, negative = inhibition, % at 57.5 µM. 350,000 compounds, 0.59% hits. AID 1259400, 2018;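 active = activity change of -60% or lower, but not beyond a set lower limit; inconclusive = change between -60% and -40%, or beyond the set limit; inactive = change above -40%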
# RXFP1 agonist: qHTS Assay for Agonists of the Relaxin Receptor RXFP1; AID 2676, 2010; Relaxin receptor 1 (Homo sapiens), Q9HBX9; 370,000 compounds, 0.3% hits; HEK293T-RXFP1 cAMP TR-FRET, 30 min; response scale: percent of porcine relaxin response, buffer zero; Potency, µM (highest dose often 57.5 µM), most hits filed as activators; active = well fitted activation curve with a large enough effect; inconclusive = small, poorly fitted or top-dose-only effect; also: nearly all actives have a fitted effect of over 60% in size
#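 cAMP rise read by TR-FRET after 30 min, 37C compound exposure (up to 58 uM) in RXFP1-transfected HEK293 cells with Ro 20174 present. EC50 from Hill-equation fits, with 29 nM porcine relaxin as 100% and buffer as basal.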
# pAkt inh: HTS Assay for Inhibitors of Akt Phophorylation: Primary Screen; Neuro2A IGF-stimulated pAkt S473 HTRF, 20 min; stronger effect = lower value; activity change, % for hits at 50 µM; 360,000 compounds, 0.32% hits; in the data active = activity change below about -80%; inconclusive = mostly about -51% to -80%
#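 Single-point screen (50 µM final compound) in Neuro2A cells stimulated 20 min with 6 nM IGF at 37 deg C. After lysis, Ser473-phosphorylated Akt read by HTRF (ex 330 nm, em 615/665 nm) as the 665/615 ratio.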
# KCNH2 3.1 inh: qHTS for Inhibitors of KCHN2 3.1: Mutant qHTS | U2OS KCNH2 3.1, thallium flux FluxOr; stronger effect = lower value | 340,000 compounds, 0.95% hits | AID 720553, 2013 | Potassium voltage-gated channel subfamily H member 2, brain isoform KCNH2 3.1 (human) | activity change, % (tested at about 1.8 µM);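 active = maximum activity change below -70%; inconclusive = maximum activity change from -70% to -50%; inactive = maximum activity change above -50%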;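 also: thallium influx rate constant from kinetic fluorescence after stimulation buffer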
#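 U2OS cells transduced with KCNH2 3.1 mutant virus (1.77 x 10^8 /mL, 4 h), plated overnight at 37 C, loaded 45 min with FluxOr dye plus Red40 quencher. Thallium flux rate constant from kinetic reads after stimulation buffer, normalised to controls.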
# KCNH2 WT inh: qHTS for Inhibitors of KCHN2 3.1: Wildtype qHTS; Voltage-gated inwardly rectifying potassium channel KCNH2 (Homo sapiens), Q12809; activity change, % at 1.84 µM; 340,000 compounds, 0.37% hits; U2OS, BacMam KCNH2, thallium flux FluxOr; stronger effect = lower value; AID 720551, 2013;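 active = maximum activity change below -70%; inconclusive = maximum activity change between -70% and -50%; inactive = maximum activity change above -50%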
# Target sequence (Q12809 whole entry, looked up): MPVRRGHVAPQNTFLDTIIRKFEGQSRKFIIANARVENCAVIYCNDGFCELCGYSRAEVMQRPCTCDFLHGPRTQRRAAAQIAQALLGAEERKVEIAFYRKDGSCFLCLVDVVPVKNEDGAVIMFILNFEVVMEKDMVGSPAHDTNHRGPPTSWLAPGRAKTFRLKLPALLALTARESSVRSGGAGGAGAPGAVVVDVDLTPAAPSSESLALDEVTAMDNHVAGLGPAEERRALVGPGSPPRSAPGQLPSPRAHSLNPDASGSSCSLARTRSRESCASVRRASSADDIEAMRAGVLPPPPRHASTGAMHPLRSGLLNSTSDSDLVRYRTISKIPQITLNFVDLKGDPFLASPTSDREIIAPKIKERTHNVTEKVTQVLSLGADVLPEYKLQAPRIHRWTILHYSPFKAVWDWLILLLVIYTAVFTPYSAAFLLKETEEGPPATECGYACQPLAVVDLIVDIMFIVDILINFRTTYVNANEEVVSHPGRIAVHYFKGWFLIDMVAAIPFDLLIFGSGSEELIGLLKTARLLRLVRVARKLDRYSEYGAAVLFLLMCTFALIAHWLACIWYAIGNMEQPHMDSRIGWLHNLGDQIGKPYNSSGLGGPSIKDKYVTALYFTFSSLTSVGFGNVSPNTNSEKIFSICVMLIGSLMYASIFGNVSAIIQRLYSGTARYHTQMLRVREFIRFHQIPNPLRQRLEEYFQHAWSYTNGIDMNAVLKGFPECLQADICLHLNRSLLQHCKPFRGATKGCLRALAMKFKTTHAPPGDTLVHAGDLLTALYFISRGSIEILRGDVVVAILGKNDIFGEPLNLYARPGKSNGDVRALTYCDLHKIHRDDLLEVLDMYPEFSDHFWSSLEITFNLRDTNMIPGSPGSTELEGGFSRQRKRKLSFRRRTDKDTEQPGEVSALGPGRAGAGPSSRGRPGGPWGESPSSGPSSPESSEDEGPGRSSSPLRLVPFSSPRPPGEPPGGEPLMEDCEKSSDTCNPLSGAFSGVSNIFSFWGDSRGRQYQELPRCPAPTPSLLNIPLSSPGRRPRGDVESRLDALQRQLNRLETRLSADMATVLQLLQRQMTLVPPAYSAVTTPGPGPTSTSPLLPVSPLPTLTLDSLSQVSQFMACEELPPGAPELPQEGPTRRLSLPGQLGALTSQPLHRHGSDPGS
#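 U2OS cells were transduced with wild-type KCNH2 virus (2.03 x 10^8 / mL) for 4 h at room temperature, then cultured overnight at 37 C. Thallium flux was read with FluxOr dye. Rate constants were normalized to DMSO controls.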
# Hits are given with their value; - = inactive; ? = inconclusive; . = no result given; ! = not confirmed by another sample. A selection: hits, their analogues and other compounds. The true share with any hit is near 1.7%.
SMILES,RXFP1 antag,RXFP1 agonist,pAkt inh,KCNH2 3.1 inh,KCNH2 WT inh
CCOC(=O)/C(=C/c1cn(C)c2ccccc12)NC(=O)c1ccccc1,-,-,-,-,-
NC(=S)N/N=C/c1cccc(/C=N/NC(N)=S)c1,-,-,-,-128.3,-
CCN(CC)CCn1c(SCC(=O)Nc2ccc3c(c2)CCC3)nc2ccccc2c1=O,-,-,-,-87,-
Cc1cccc(CN2C(=O)c3ccccc3Sc3ccc(C(=O)N4CCCC4)cc32)c1,-112,-,.,.,.
COc1cc(CN2CCC(n3nccc3NC(=O)c3ccccc3OC)CC2)ccc1F,-,-,-,-70.1,-106.1
Cc1ccccc1OCC(=O)NNC(=O)C1CCN(c2ncnc3sc(C)c(C)c23)CC1,-68,-,-,-,-
Cc1ccc(N(Cc2cc3ccccc3[nH]c2=O)C(=O)c2ccco2)c(C)c1,-,-,-112%,-,-
CCOc1ccc(CN2CCN(Cc3cccn3-c3nccs3)CC2CCO)cc1 (stereo not drawn),-,-,-,-113,-134
O=C(Nc1nnc(SCC(=O)N2CCCCC2)s1)c1ccc(F)cc1F,-,-,-,-,-152
COc1ccc(Cl)cc1NC(=O)CN(C)C(=O)CN1C(=O)NC(C)(c2ccc3ccccc3c2)C1=O (stereo not drawn),-,.,-,-89.1,-
CCOC(=O)CC1(NC(=O)c2cc(COc3ccc(F)c(F)c3)on2)CCCCC1,-,-,-,-,-
O=C(CCC(=O)Nc1ccc(F)cc1)N/N=C/c1ccc(O)cc1,-,-,-,-,-
O=C(Nc1ccnn1C1CCN(CC2CC=CCC2)CC1)c1ccccc1Cl (stereo not drawn),-,-,-,-79,-
COc1ccc(/C=C/C(=O)NC(=S)Nc2ccc(N3CCN(C(C)=O)CC3)cc2)cc1,-,-,-,-,-174
Cc1ccccc1C(=O)Nc1ccnn1C1CCN(Cc2cccnc2)CC1,-,-,-,-,-
CCOc1ccc2[nH]c(C)c(CN3CCN(CC)CC3)c(=O)c2c1,-,-,-122%,-,-
NCC(O)COCCC12CC3CC(CC(C3)C1)C2 (stereo not drawn),-,-,-,-,-
COc1ccc(N2CCN(c3cc(C)c4ccc(O)cc4n3)CC2)cc1,.,-,-,-,-
CCCCC(O)(c1ccc(F)cc1)C(CN1CCOCC1)c1ccc(Cl)cc1 (stereo not drawn),-77,-,-,-,-
CCOC(=O)C1(CCOc2ccccc2)CCN(Cc2ccc3c(c2)OCCO3)CC1,-,-,-,-,-
CC(/C=C\c1cccnc1)=C/C(=O)O,-,-,-,-77!,-
CCn1c(Cl)c(C=O)s/c1=N\S(=O)(=O)c1ccccc1,-86.5,-,-,-,-
CCCC(=O)Nc1ccc(Nc2ccccc2)cc1,-,-,-,-,-71
O=C(NCC(c1ccccc1)c1ccccc1)c1nn(-c2ccccc2Cl)nc1CO,-66,-,.,.,.
CC(=NC1CCCC1)c1c(C)[nH]n(-c2nc3ccccc3s2)c1=O,-,-,-115.8%,-,-
SMILES,RXFP1 antag,RXFP1 agonist,pAkt inh,KCNH2 3.1 inh,KCNH2 WT inh
O=C(/C=C/c1ccccc1)NC(=S)Nc1ccc(CN2CCOCC2)cc1,-63,-,-,-85,-
O=C(Oc1ccc(OC(=O)N2CCOCC2)cc1)c1ccccc1,-,-,-,-,-152
COc1cc(-n2c(C)nc3cc(C(=O)NCC4CCCO4)ccc32)cc(OC)c1OC (stereo not drawn),-,-,-,-,-
O=C(/C=C/c1ccccc1O)c1ccc(Cl)cc1,-,-,-,-,-
O=C(Cn1nnc2ccccc2c1=O)NC1CCCCC1,-,-,-,-,-
CCN(CC)CCNC(=O)c1c(C)n(-c2ccccc2)c2cc(Br)c(OC)cc12,-78,-,-,-,-
Cc1cc(C)n(-c2nc(NCCN(C)C)c3c4c(sc3n2)COC(C)(C)C4)n1,-71.5,-,-,-,-
O=C(CSc1nnnn1C1CCCC1)Nc1ccc(F)cc1,-,-,-110.4%,-,-
CNC(=O)CSc1nnc(-c2ccc(S(=O)(=O)N3CCCC3)cc2)n1-c1cccc(C)c1C,-,-,-,-,-
Cc1ccc(C)c(NC(=O)CCN2CCC(C)CC2)c1,-,-,-,-,-
O=C1/C(=C/c2ccccn2)SC(=S)N1Nc1ncc(C(F)(F)F)cc1Cl,-72,.,-,-,-
O=C(c1ccccc1)C(CN1CCCCC1)c1ccccc1 (stereo not drawn),-82,.,-,-,-
Cc1ccccc1-c1cc2c(c3c1ccn3C)C1CCC2C1 (stereo not drawn),.,.,-,.,.
COc1ccc(Cc2nc3ccc(S(=O)(=O)N4CCOCC4)cc3[nH]2)cc1OC,-,-,-,-,-
Fc1cccc(Cc2noc(CN3CCN(C4CCc5ccccc5C4)CC3)n2)c1 (stereo not drawn),-,-,-,-85,-
CCC12CN3CC(CC)(CN(C1)C3c1ccc(OC(C)C)cc1)C2=O (stereo not drawn),-,-,-111.9%,-,-
CNC(=O)c1nnsc1S(=O)c1ccc(Cl)cc1 (stereo not drawn),?,-,-,-,-
Cc1nn(-c2ccccc2)c(N)c1C(c1ccc(C(C)C)cc1)c1c(C)nn(-c2ccccc2)c1N,.,-,-,-,-
Nc1nonc1NN=C1CCCCC1,-,-,-,-80.5,-
COC(=O)c1ccc(NC(=O)COc2ccc(C3C(C#N)=C(N)Oc4c3ccc3ccccc43)cc2OC)cc1 (stereo not drawn),-,-,-,-,-
CC1CCN(CCOCCOc2ccc(Br)cc2Cl)CC1,.,-,-,?,-
Cc1cc(C)cc(Oc2nn[nH]n2)c1,-,-,-,-,-
COc1cc(C(=O)Nc2sc(C(=O)N3CCOCC3)c(C)c2C#N)cc(OC)c1OC,-,-,-106.6%,-,-
COc1cc(OC)c(N(C)S(=O)(=O)c2cccc(C(=O)Nc3nnc(C4CC4)s3)c2)cc1Cl,-,-,-,-,-
COc1cc(CNC2CCCCCC2)cc(OC)c1OC,-,-,-,-,-
CCC(C)(C)n1nnnc1C(c1ccc2ncccc2c1)N1CCN(c2ccc(O)cc2)CC1 (stereo not drawn),-,-,-,-,-
COc1ccc(OC)c2c(N3CC(C)OC(C)C3)cc(C(F)(F)F)nc12 (stereo not drawn),-,-,-114%,-,-
